From PubChem
Bcl-B Bim block – inhibitors of Bim-Bcl-B binding, primary screen, biochemical, multiplexed, human Bcl-2 family; bead-based flow cytometry, Bim peptide-Bcl-B binding; AID 951, 2007; Bcl-2-like protein 10 (Homo sapiens), Q9HD36; 190,000 compounds, 0.073% hits; inhibition, % at 10 µM;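 further: 0% = tracer peptide without compound and 100% = reference inhibitor peptide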
Bcl-2 Bim block – inhibitors of Bim-Bcl-2 binding, primary screen, biochemical, multiplexed, human Bcl-2 family; Apoptosis regulator Bcl-2 (Homo sapiens), P10415; Bead-based flow cytometry, Bim peptide-Bcl-2 binding; inhibition, % at 10 µM; 190,000 compounds, 0.06% hits; AID 950, 2007; in the data active means inhibition above about 40%;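 further: 0% = no compound wells with probe peptide and 100% = reference peptide inhibitor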
Target sequence (P10415 whole entry, looked up): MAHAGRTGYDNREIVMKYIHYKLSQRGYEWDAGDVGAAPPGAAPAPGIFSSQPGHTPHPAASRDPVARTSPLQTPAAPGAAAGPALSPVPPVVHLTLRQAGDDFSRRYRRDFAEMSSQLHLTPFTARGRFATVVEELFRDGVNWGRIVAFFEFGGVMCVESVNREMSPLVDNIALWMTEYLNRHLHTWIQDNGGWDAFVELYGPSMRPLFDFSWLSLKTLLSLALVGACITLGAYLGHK
Bcl-W Bim block – inhibitors of Bim binding to Bcl-W, primary screen, biochemical, multiplexed, bead-based flow cytometry; inhibition, % at 10 µM; Bim peptide-Bcl-W binding; 190,000 compounds, 0.02% hits; Bcl-2-like protein 2 (Homo sapiens), Q92843;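 further: 0% = bound tracer without compound and 100% = peptide blocker; higher means less fluorescent Bim peptide bound to Bcl-W beads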
Bim-Bfl-1 – inhibitors of Bim binding to Bfl-1, primary screen, biochemical, multiplexed, bead-based flow cytometry. 190,000 compounds, 0.12% hits. Bim-Bfl-1 binding inhibition. inhibition, % at 10 µM;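 further: 0% = wells without compound plus tracer and 100% = blocker peptide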
Bcl-XL Bim block – inhibitors of Bim-Bcl-XL binding, primary screen, biochemical, multiplexed, bead flow cytometry, human Bcl-XL; Bcl-2-like protein 1 (Homo sapiens), Q07817; Bim peptide-Bcl-XL binding, fluorescence; inhibition, % at 10 µM; 190,000 compounds, 0.04% hits; AID 1007, 2008
Bim-Bcl-XL DR – Bim-Bcl-XL interaction inhibitors, hit retest, confirmation, biochemical, dose response, multiplexed, HTS hits. shares compounds with Bim-Bfl-1. bead-based flow cytometry, Bim-Bcl-XL binding. inhibition of binding at 100 µM. 40 tested, under 10 active. AID 2084, 2009; call rule not given here
* marks the source's active call; other numbers are inactive results; / = no result shown. Only some compounds are listed: those with a hit (about 0.2% of all), similar ones and a draw of the others. Unless noted, no stated cut-off is given here; in the data, active means inhibition above about 40%.

SMILES | Bcl-B Bim block | Bcl-2 Bim block | Bcl-W Bim block | Bim-Bfl-1 | Bcl-XL Bim block | Bim-Bcl-XL DR
C=CS(=O)(=O)c1sc(Cl)c(N2CCOCC2)c1[N+](=O)[O-] | 10 | 11 | 9 | 48* | 6 | 6.7
Cc1cc(C)nc(SCc2ccc(C(=O)N/N=C/c3ccco3)cc2)n1 | -11 | -3 | -3 | -3 | -4 | /
CCN1C(=O)/C(=C\C=C2/C=CC=CN2CC)SC1=S | -6 | 7 | 3 | 21 | 0 | -1.7
CN1c2ccsc2C(O)=C(C(=S)Nc2ccc(F)c(Cl)c2)S1(=O)=O | -8 | -7 | -2 | -10 | -11 | /
Cc1nc2ccc(NC(=O)N3CCCCC3)cc2nc1C | -7 | -4 | -7 | -5 | -8 | /
COc1cccc2c1OC1(C)CC2/C(=C(\C)O)C(=O)N1 (stereo unspecified) | 0 | -2 | 2 | -3 | 1 | /
COc1ccc(CC(=O)OCC(=O)NCc2ccccc2Cl)cc1 | -2 | 0 | 0 | -4 | 0 | /
O=C1/C(=C\c2ccco2)NC(=S)N1c1ccccc1 | -29 | 11 | 8 | 32 | 0 | 0.95
Brc1ccc(C2=Nc3cccc4cccc(c34)N2)o1 | -5 | 1 | 4 | 12 | -1 | /
CC(NC(=O)CN1CCc2ccccc21)c1ccccc1 (stereo unspecified) | -5 | -7 | -1 | -16 | -2 | /
O=c1c2c(n3nnnc3n1Cc1ccccc1)-c1ccccc1CC21CCCC1 | 69* | -6 | 2 | -9 | -3 | 3.2
CCCc1nnc(SCC(=O)N2CCCCC2)n1CCCOC | 0 | -1 | -1 | 0 | 0 | /
Cc1ccc(NC(=O)CC2C(=O)N(Cc3ccccc3)C(=S)N2NC(=O)c2ccccc2)c(C)c1 (stereo unspecified) | -12 | -12 | -7 | -10 | -8 | /
COc1ccccc1NC1=C(NC(C)=O)C(=O)c2ccccc2C1=O | 0 | 9 | 18 | 42* | 5 | 4.7
